Among the data in the OligoGym collection are sensor-assay potency score (higher = more potent) values, retold here.
Also: reference of the scale not given here.

For one assay, the target named is ABHD8. As to the kind of experiment: pooled miR-30 sensor sort-seq; sequence = guide strand. Conditions: shRNA.
In turn, AAACTTATCGTGCATGCCGTGG returned a sensor-assay potency score (higher = more potent) of -1.36.
TTGACCTCTACAAAGGTGTAGC: the sensor-assay potency score (higher = more potent) was -0.315.
Consider TTGCGGTACACGGTGATCCGGC, for which the sensor-assay potency score (higher = more potent) is -0.925.
The sequence TTTGCAGCTAGTGATGCGCTTC gave a sensor-assay potency score (higher = more potent) of -0.147.
Same read-out and setting: as for TCACCTTGTGCACTAGGTCTGG, the figure is -0.472.
TTTAACAGCTGCTTCTCCTTGG had a sensor-assay potency score (higher = more potent) of 0.506.
Take TTAACAGCTGCTTCTCCTTGGC: the sensor-assay potency score (higher = more potent) is -0.231.
TAGCGCTTGAAGATTGCTCGCA returned a sensor-assay potency score (higher = more potent) of 0.247.
The sequence TTCGCTTCTTGGCATAGCGCTT gave a sensor-assay potency score (higher = more potent) of -0.977.
As for TACAAAGGTGTAGCCATCGCTG, the sensor-assay potency score (higher = more potent) was -0.814.

The next assay deals with ACACB. The assay is described as above. Conditions: shRNA.
On to TTTATCACACACTTGTCGTAGT, for which the sensor-assay potency score (higher = more potent) amounted to 0.458.
TTGTAAGCTGGATCGATCCTTC showed a sensor-assay potency score (higher = more potent) of -0.276.
As for TTGTCATAAACATCTTCTGGGA, the sensor-assay potency score (higher = more potent) was -0.671.
For the sequence TTCAGTAGTGAATCCGCTGGGA, the sensor-assay potency score (higher = more potent) worked out at 0.353.
Turning to TAAGAAAGCAACTCCATTCTTG, the sensor-assay potency score (higher = more potent) was 0.182.
For the sequence TTCATGTAGGTGGTGTAGCTGT, the sensor-assay potency score (higher = more potent) was -0.772.
On to TTGATCTTGACCTCAGCCTGTA, for which the sensor-assay potency score (higher = more potent) stood at 0.316.
Consider TTTGTCTGCATACATTTCTATG, for which the sensor-assay potency score (higher = more potent) was -1.38.
Sequence TGTATCTGGACTCTCCTCCTTC had a sensor-assay potency score (higher = more potent) of -0.0476.
On to TTGGATGTGTAGACCTCTCTTC, for which the sensor-assay potency score (higher = more potent) was 0.36.
The sequence TTCTTGTCTTCTTTGGAGGGGG registered a sensor-assay potency score (higher = more potent) of -0.0633.
TTTATCAGATCTTTCTTTCGGA showed a sensor-assay potency score (higher = more potent) of 0.775.
Still for that read-out and setting: as for TTGGACTGTACGAATGTCCGTA, the figure is 0.552; as for TTATCAGATCTTTCTTTCGGAA, -0.751; as for TACATTTCTATGCACAGCGGGT, -1.13.
On the same count and under the same terms, under TTTGCTTCTGATTTACTCTTGG stands 0.795; under TTCTCAAACACACACGTCTTAT, -1.28; under TAGAGGTATTCCACTGTCCCTG, -0.211.
In turn, TAATTTCTTGAGGTTCTCGGGG yielded a sensor-assay potency score (higher = more potent) of -0.145.
TACTTGTCTGAAAAGGATCGGG registered a sensor-assay potency score (higher = more potent) of 0.16.
TTACTCTTGGTGATCGGCTTGG: the sensor-assay potency score (higher = more potent) was 0.104.
As to TTCGGTAACTGTCAACCTCTTC, the sensor-assay potency score (higher = more potent) was -0.589.
Turning to TATCACACACTTGTCGTAGTGG, the sensor-assay potency score (higher = more potent) was 0.451.

Another assay has as its target ACAD10. The description is as above. The note with it: shRNA.
Take TTCCAGTCCATACACCGTCAGA: the sensor-assay potency score (higher = more potent) is -1.34.
Still for that read-out and setting: under TAATCCTGAACTCCCTCTCTAT stands -1.27; under TTCAGCTTTGGCTTTCTCCTTG, -0.097; under TTCGGTGCCATACCTCACCAGC, -0.906.
Same read-out and setting: as for AAGCACAGCTTGTAGATCCTAG, the figure is 0.0767; as for TTTCATAATCCTGAACTCCCTC, -0.41; as for TATGACATAGAAGCTGTCCTCC, 1.02.
